# Data: PubChem BioAssay (Tox21)
# “And” between values parts separate entries of the source, which are not always exact repeats. Identical values can stand only once. Records with an inconclusive call do not appear. Where a call stands in place of a potency, no number is given. Unmarked numbers belong to inactive results. The source made the active and inactive calls. Calls follow the shape of the dose curve; as a rule, active = well fitted cell-killing curve with a large enough effect in the repeat runs; inconclusive = weak or mixed curves, or effect the other way; inactive = no such curve, though single readings can be large or run the other way.
# Assay: Caspase-3/7 induction in CHO-K1 cells by small molecules, qHTS cell viability counter screen (AID 1346979); also: nearly all actives have a fitted effect of over 35% in size
# Details: CellTiter-Fluor fluorescence, 17 h; series mostly up to 92.4 µM
# Description: National Center for Advancing Translational Sciences [NCATS]
# NIH Chemical Genomics Center [NCGC]
# U.S. Environmental Protection Agency [EPA]
# National Institutes of Environmental Health Sciences [NIEHS]
# National Toxicology Program [NTP]
# U.S. Food and Drug Administration [FDA]
# Apoptosis is a process of programmed cell death and plays a central role in the development of multicellular organisms. It is a highly regulated process and induces cell death by activating caspases, which are the members of cysteine aspartic acid-specific protease (caspase) family. Caspases involved in apoptosis are classified by their mechanism of action as initiator caspases (caspase-2, -8, -9 and -10) and executioner caspases (caspase-3, -6, and -7). Inhibition of apoptosis results in number of cancers, autoimmune diseases, inflammatory diseases and viral infection. To identify small molecule compounds that induce apoptosis, a homogeneous, luminescent Caspase-Glo 3/7 assay was used. Wild type CHO-K1 cells were used to screen Tox21 libraries for identifying caspase-3/7 activity inducers. Also cytotoxicity of the compounds was tested in parallel by measuring the cell viability using CellTiter-Fluor assay system in the same wells.
# Tox21 Assay Protocol Summary:
# CHO-K1 cells were dispensed at 1,500 per well in 5uL of culture medium into white solid bottom 1536-well plates (Corning Life Sciences, Corning, NY) using a Multidrop Combi (Thermo Scientific, Waltham, MA) dispenser. The assay plates were incubated at 37 C and 5% CO2 for 5hr, and then 23nL of compounds dissolved in DMSO and positive control were transferred using a Pintool station (Wako, San Diego, CA). The assay plates were incubated at 37C and 5% CO2 for 17hr. For cytotoxicity read, after 16hr incubation at 37C, 1uL CellTiter-Fluor reagent (Promega Corporation, Madison, WI) was added to each well of the assay plates using Flying Reagent Dispenser (FRD, Aurora Discovery, San Diego, CA). After 1hr incubation at 37C and 5% CO2, the fluorescence signal was quantified using a ViewLux plate reader (PerkinElmer, Shelton, CT).
# Potency is read from the fitted curve at half-maximal effect.
SMILES,Potency,"activity change, negative = cytotoxicity"
CCOB(OCC)OCC,inactive,
C=CC(=C)CCC=C(C)C,inactive,
Clc1ccccc1CN1CCc2sccc2C1,inactive,
O=C(O)CCCCCCC(=O)O,inactive,
O=S(=O)(O)CCCN1CCOCC1,inactive,
CCCCCCCCCCOCC(O)CN (stereo not given),33.5 µM (active),
CC[N+](CC)(CC)Cc1ccccc1,inactive,
C=CC(=O)OCCOCC(CC)(COCCOC(=O)C=C)COCCOC(=O)C=C,8.02 µM (active),
COc1cc(C(=O)NS(=O)(=O)c2ccccc2C)ccc1Cc1cn(C)c2ccc(NC(=O)OC3CCCC3)cc12,inactive,
O=C1NCCN1CCN1CCC(c2cn(-c3ccc(F)cc3)c3ccc(Cl)cc23)CC1,26.6 µM (active),
Clc1nc2ccccc2s1,inactive,
CCCCCCCC/C=C/CCCOC(C)=O,inactive,
COC(=O)NCCC[Si](OC)(OC)OC,inactive,
O=S(O)O,,9.18% [at 19 µM]
[O]=[Zr],inactive,
COc1ccc(C#N)cc1,inactive,
O=Nc1ccc(NO)cc1,63.6 µM (active),
O=C(Nc1ccc(Cl)c(Cl)c1)c1cc(Cl)cc(Cl)c1O,7.7 µM (active),
C=C/C=C/C=C/CCCCC,,-1.73% [at 19 µM]
Clc1ccc(C(Cn2ccnc2)OCc2c(Cl)cccc2Cl)c(Cl)c1 (stereo not given),21.1 µM (active),

SMILES,Potency,"activity change, negative = cytotoxicity"
CC1CCCNC1 (stereo not given),inactive,
CN(C)c1ccc(N=Nc2ccccc2C(=O)O)cc1,9.69 µM (active),
CCOC(OCC)C(=O)c1ccccc1,inactive,
O=Cc1ccc(F)cc1,inactive,
Oc1cc2ccccc2cc1O,inactive,
CN(C)c1ccc(N=NS(=O)(=O)O)cc1,33.8 µM (active),
Cc1cn[nH]c1,inactive,
C=C1C(C)(C)[C@@]2(Cl)C(Cl)[C@]1(Cl)C(Cl)(Cl)C2(Cl)Cl (stereo not given in full),60 µM (active),
C=CC(C)C#N (stereo not given),inactive,
CCCCCCCOC(=O)c1ccccc1C(=O)OCCCCCCC,inactive,
O=C1Nc2ccc(Cl)cc2[C@@](C#CC2CC2)(C(F)(F)F)O1,21.1 µM (active),
O=C1NCN(c2ccccc2)C12CCN(CCCC(c1ccc(F)cc1)c1ccc(F)cc1)CC2,33.5 µM (active),
O=C(O)Cc1ccc(OCCNC[C@H](O)c2ccccc2)cc1,inactive,
Cc1cccc(C)c1NC(=O)CN1CCN(CCCC(c2ccc(F)cc2)c2ccc(F)cc2)CC1,29.8 µM (active),
CO[C@H]1C=CO[C@@]2(C)Oc3c(C)c(O)c4c(O)c(cc(O)c4c3C2=O)NC(=O)/C(C)=C\C=C/[C@H](C)[C@H](O)[C@@H](C)[C@@H](O)[C@@H](C)[C@H](OC(C)=O)[C@@H]1C,19.5 µM (active),
CCCCCCCCCCCCOC(=O)c1cc(O)c(O)c(O)c1,9.65 µM (active) and 7.7 µM (active),
CC(COC(=O)c1ccccc1)OC(=O)c1ccccc1 (stereo not given),inactive,
CC(=O)OC1CCCCC1,inactive,
c1cc[nH]c1,inactive,
CCc1ccc(C)nc1,inactive,
